The full list was thinned out, with hits kept by preference.
FECH inh – human FECH heme synthesis enzyme inhibition. P22830. purified FECH, Ni-mesoporphyrin absorbance 550 nm. calls only at 10 µM (by protocol). 20,000 tested, 3.3% active;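 active = enzyme reaction rate more than 3 SD below the solvent-only control wells on the same plate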;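 also: lower slope than DMSO wells means FECH inhibition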
Target sequence (P22830 whole entry, looked up): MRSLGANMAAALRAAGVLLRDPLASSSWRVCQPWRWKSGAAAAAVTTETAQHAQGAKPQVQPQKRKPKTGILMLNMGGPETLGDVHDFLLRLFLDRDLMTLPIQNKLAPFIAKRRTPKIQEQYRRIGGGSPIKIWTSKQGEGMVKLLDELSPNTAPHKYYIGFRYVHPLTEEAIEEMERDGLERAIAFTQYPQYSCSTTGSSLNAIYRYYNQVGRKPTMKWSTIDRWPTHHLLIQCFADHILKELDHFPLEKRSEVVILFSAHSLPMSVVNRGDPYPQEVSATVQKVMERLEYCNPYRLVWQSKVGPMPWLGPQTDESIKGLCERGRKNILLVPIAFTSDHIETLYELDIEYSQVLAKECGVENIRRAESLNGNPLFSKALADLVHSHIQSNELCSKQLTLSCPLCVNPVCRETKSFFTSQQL
* marks the source's active call; other numbers are inactive results; i = inactive; + = active, no number.

SMILES | FECH inh
COc1ccc(F)c(CNC(=O)CCc2nc(-c3ccccc3F)no2)c1F | i
COc1cc(CNC(=O)c2sc(C)nc2-c2ccccc2)ccc1O | i
Cc1[nH]c(=O)[nH]c(=O)c1-c1cccc(C(C)N(C)C)c1 (stereo not given) | i
O=C1CCS(=O)(=O)N1c1ccc(S(=O)(=O)NCc2cccnc2)cc1 | i
CNC(=O)c1ccc(Cn2c(=O)c3cc(OC)c(OC)cc3n(CC(=O)NCCC(C)C)c2=O)cc1 | +
O=c1cc(CN2CCCCC2)nc2nc(NCc3ccc(F)cc3)[nH]n12 | i
Cc1ccc(CNC(=O)C2(C)Cn3nc(C(=O)NC(C)C)cc3C(=O)N2C)cc1 (stereo not given) | i
CN1CCN(c2ncccc2CNC(=O)c2nc3ccccc3[nH]c2=O)CC1 | i
O=C1CCS(=O)(=O)N1c1ccc(S(=O)(=O)NCCC2=CCCCC2)cc1 | i
COCCNC(=O)c1nc[nH]c1C(=O)NCc1ccccc1 | +
Cc1ccc(-n2c(CN3CCN(S(=O)(=O)c4ccc(Cl)s4)CC3)nc3cccnc32)cc1 | i
Cc1ccc(C2=CC(c3c(F)cccc3Cl)n3nc(NC(=O)CCc4ccccc4)nc3N2)cc1 (stereo not given) | i
COc1ccc2[nH]cc(CCNC(=O)CC3CCN(S(=O)(=O)c4ccccc4)CC3)c2c1 | i
COCCNC(=O)c1[nH]cnc1C(=O)NC1CCCCC1 | i
Cc1c(C(=O)N2CCCC2)c(S(=O)(=O)NCCc2ccc(S(N)(=O)=O)cc2)c(C)n1C | i
CC(C)N(CCNC(=O)C1CCN(c2ncnc3c2nc2n3CCCCC2)CC1)Cc1ccccc1 | i
CCN(CCc1nc2ccc(C)cc2[nH]1)C(=O)c1cnn2cc(CCO)cnc12 | i
COc1ccccc1CNc1nc(SC)nc(-c2ccccc2)c1C#N | i
COc1ccc(CNC(=O)CCn2cnc3onc(-c4cc(F)cc(F)c4)c3c2=O)c(OC)c1 | i
Cc1cccc(-n2c(CN3CCN(S(=O)(=O)c4cccs4)CC3)nc3cccnc32)c1 | i
O=S(=O)(Nc1nc2n(n1)C(c1ccccc1)C=C(c1ccc(Cl)cc1)N2)c1ccc(Cl)cc1 (stereo not given) | i
O=c1c(NC2CCCc3ccccc32)c(-c2ccc3c(c2)CCCC3)c1=O (stereo not given) | i
Cc1ccsc1CCn1cnc(-c2ccccc2)c1-c1nccn1C | i
CCc1c(C)nc2ncnn2c1Sc1ccc(NC(=O)Nc2ccc(C)cc2C)cc1 | i
Cn1c(=O)n(Cc2ccccc2F)c(=O)c2cnc(-c3cccs3)nc21 | i
SMILES | FECH inh
O=C(CN1CCN(Cc2ccc(Cl)cc2)S1(=O)=O)Nc1cccc(Cl)c1 | i
O=C(NC1CCCC1)c1nc[nH]c1C(=O)NCc1ccccc1 | i
O=c1cc(CN2CCOCC2)nc2nc(NCc3ccccc3)[nH]n12 | i
CC1CCN(C(=O)c2[nH]cnc2C(=O)NCc2ccccc2)CC1 | i
Cc1ccc(C2=CC(c3ccccc3Cl)n3nc(NC(=O)c4cccc(Cl)c4)nc3N2)cc1 (stereo not given) | +
O=C(CN1c2ccc(Br)cc2-c2ccccc2S1(=O)=O)NCc1ccccn1 | +
CCSCC(C)NCc1nn(C)c2ccc(C)cc12 (stereo not given) | i
O=C(Nc1ccccc1)N1CCC(n2cnc3cccnc32)CC1 | +
CCCc1ccc(S(=O)(=O)NCc2nc3cccnc3n2CC(C)C)cc1 | i
COc1ccc(NC(=O)COc2cc(C)nc(-c3ccc(C)cc3)n2)cc1OC | i
CCOc1ccccc1C(=O)Nc1ccccc1Sc1c(CC)c(C)nc2ncnn12 | i
COc1ccc(NCc2cc(=O)n3[nH]c(-c4ccc(C(C)(C)C)cc4)nc3n2)cc1 | i
NC1(C(=O)O)CCN(Cc2ccc(OCC(=O)N3CCCCC3)cc2)C1 (stereo not given) | i
Cc1ccc(C(=O)Nc2nc3n(n2)C(c2ccc(F)cc2)C=C(c2ccc(C)cc2)N3)cc1 (stereo not given) | i
CCC(c1ccc(OC)cc1)N(CC)C(=O)c1ccc2c(c1)nnn2C (stereo not given) | i
O=C(CCN1CCN(CCc2ccncc2)CC1)NC1CCCCCC1 | i
Cc1cccc2cc(CO)c(N3CCCC(CO)(Cc4ccccc4)C3)nc12 (stereo not given) | i
CCOC(=O)c1cc2n(n1)CC(C)(C(=O)NC1CCCCC1)N(c1cc(C)ccc1C)C2=O (stereo not given) | i
c1ccc(-c2ncn(CC3CCCCO3)c2-c2ccnc3ccccc23)cc1 (stereo not given) | i
CCCc1cc(=O)n2[nH]c(CNc3ccccc3Cl)nc2n1 | i
O=C(Nc1ccccc1CCc1nc2ccccc2[nH]1)C1CCN(S(=O)(=O)N2CCCC2)CC1 | i
Cc1nc(CN(C)Cc2cccc(C(=O)Nc3cccnc3)c2)cs1 | i
Cc1nc2nc(-c3ccccc3)nn2c(Sc2ccccc2NC(=O)c2ccccc2)c1C | i
O=C(CN1CCN(Cc2ccc(F)cc2Cl)S1(=O)=O)Nc1ccccc1Cl | i
CCc1ccc(Cn2c(CNS(=O)(=O)c3ccc([N+](=O)[O-])cc3)nc3cccnc32)cc1 | +
SMILES | FECH inh
Cc1ccccc1NCc1cc(=O)n2[nH]c(NCc3ccccc3Cl)nc2n1 | +
COc1ccccc1CNC(=O)c1[nH]cnc1C(=O)NC1CCCCC1 | +
Cc1ccc(C2=CC(c3c(F)cccc3Cl)n3nc(NS(C)(=O)=O)nc3N2)cc1 (stereo not given) | +
Cc1cccc2oc(CNC(=O)C(c3cccc(F)c3)N(C)C)nc12 (stereo not given) | i
CC(=O)c1cccc(-c2ccnc3[nH]ccc23)c1 | +
Cc1ccccc1S(=O)(=O)NCc1nc2cccnc2n1CC(C)C | i
COCCN(Cc1nccs1)Cc1cc2ccccc2[nH]c1=O | i
CCCn1cnc2nc(CSc3ccccc3NC(=O)c3cccc(Br)c3)cc(=O)n21 | +
COc1ccc2c(c1)CC(NCCN(C)S(C)(=O)=O)CC2 (stereo not given) | i
O=C(NCCn1c(-c2ccncc2)nc2cccnc21)Nc1ccc(Br)cc1F | i
Cc1ccc2nc(C3CCCN3C(=O)CCc3n[nH]c4c3CCCC4)[nH]c2c1 (stereo not given) | i
CN(CC1COCCO1)C(=O)c1nccc2ccccc12 (stereo not given) | +
CS(=O)(=O)N1CCN(c2cc(-c3ccc(F)cc3)ncn2)CC1 | +
CCN(C(=O)CSCc1nc(-c2ccc(C)cc2)no1)c1ccccc1 | i
Cc1cc(CN2CCC=C(CCNS(=O)(=O)C3CC3)C2)no1 | i
CC(=O)c1ccccc1-c1ccncc1C | i
CCC(CC)C(=O)Nc1ccc(Nc2nc(C)cc(N(C)C)n2)cc1 | i
Cc1ccc(OCC(=O)Nc2ccccc2Sc2c(C)c(C)nc3ncnn23)cc1 | i
CCN(CC)CCNc1nc(Nc2ccccc2)c2cnn(-c3ccccc3)c2n1 | i
O=C(NC1CCN(Cc2ccccc2)CC1)C1CCN(c2ncnc3c2nc2n3CCCCC2)CC1 | i
COc1ccc(N2C(=O)CCS2(=O)=O)cc1S(=O)(=O)Nc1cc(C)ccc1C | i
COC(=O)c1cc(-c2ccc(OC)c3ncccc23)c[nH]1 | i
Cc1cccc(-c2nc3nc(CN4CCN(c5ccc(F)cc5)CC4)cc(=O)n3[nH]2)c1 | i
O=C(CN1c2ccc(F)cc2-c2ccccc2S1(=O)=O)NCCCN1CCOCC1 | i
Cc1ncsc1CCN(C)Cc1ccccc1C(=O)O | i
CCc1ccc(NCc2nc3nc4c(c(=O)n3[nH]2)CCC4)cc1 | +
COc1ccc(CNc2nc3nc(CNc4cccc(C)c4)cc(=O)n3[nH]2)cc1 | i
Cc1cccc(Cn2c(CNS(=O)(=O)c3ccc(F)cc3)nc3cccnc32)c1 | i
O=C(NCc1nc(-c2cccc(F)c2)c(-c2ccccn2)[nH]1)C1COCCO1 (stereo not given) | i

Screens as filed in PubChem.
